Data from PubChem BioAssay (NCATS).
Inconclusive results are not listed. Active and inactive are the calls of the source. The call rests on the fitted dose curve; in most records, active means well fitted curve in the direction sought with a large enough effect; inconclusive means small, poorly fitted or top-dose-only effect, or another doubt; inactive means no such curve, though single readings can be large; an effect the other way counts as inactive or inconclusive.

Legend:
HEK293T = assay: qHTS assay to identify novel small-molecules to repurpose for Merkel cell carcinoma treatment (AID 1296009); settings: MCC and control cell lines, CellTiter-Glo viability, 72 h; at 44.8 µM (top of the series) unless noted; further: nearly all actives have a fitted effect of over 60% in size
Summary of the method: (§1)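 Dose-response viability screen; 72 hr exposure at 37 degree celsius; CellTiter-Glo added, 10 min room temperature, luminescence read; RLUs scaled between no-cell and DMSO wells.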

MCC-13 = assay: as above; settings: MCC and control cell lines, CellTiter-Glo viability, 72 h; series mostly up to 46 µM
Summary of the method: as §1

MCC-26 = assay: as above; settings: MCC and control cell lines, CellTiter-Glo viability, 72 h; series mostly up to 46 µM
Summary of the method: as §1

MKL-1 = assay: as above; settings: MCC and control cell lines, CellTiter-Glo viability, 72 h; series mostly up to 46 µM
Summary of the method: as §1

MKL-2 = assay: as above; settings: MCC and control cell lines, CellTiter-Glo viability, 72 h; series mostly up to 46 µM
Summary of the method: as §1

UISO = assay: as above; settings: MCC and control cell lines, CellTiter-Glo viability, 72 h; series mostly up to 46 µM
Summary of the method: as §1

WaGa = assay: as above; settings: MCC and control cell lines, CellTiter-Glo viability, 72 h; series mostly up to 46 µM
Summary of the method: as §1

C33A = assay: Primary qHTS to identify gynecologic anti-cancer compounds using libraries of approved drugs and bioactive compounds (AID 1345084); settings: Gynecologic cancer cell panel viability, ATPlite luminescence, 48 h; series mostly up to 57.5 µM; further: nearly all actives have a fitted effect of over 55% in size
Summary of the method: (§2)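 ATP-based viability (ATPlite), 1,000 cells/well, 16 h pre-incubation, 48 h compound at 37 C, 5% CO2, 15 min RT before read.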

CAOV3 = assay: as above; settings: Gynecologic cancer cell panel viability, ATPlite luminescence, 48 h; series mostly up to 57.5 µM
Summary of the method: as §2

NIH3T3 = assay: qHTS assay to identify novel small-molecules to repurpose for Merkel cell carcinoma treatment (AID 1296009); settings: MCC and control cell lines, CellTiter-Glo viability, 72 h; at 44.8 µM (top of the series) unless noted; further: nearly all actives have a fitted effect of over 60% in size
Summary of the method: as §1

Measured: Potency

Cc1ncc([N+](=O)[O-])n1C
not listed: NIH3T3
inactive: all other assays above

NC(=O)NC1N=C([O][Al])NC1=O (stereo not drawn)
not listed: NIH3T3
inactive: all other assays above

CC(=O)N[C@@H](CCC(N)=O)C(=O)O
not listed: NIH3T3
inactive: all other assays above

CC1(C)OC(=O)Nc2ccc(Br)cc21
not listed: NIH3T3
inactive: all other assays above

O=C(O)Cn1cnnn1
not listed: NIH3T3
inactive: all other assays above

OC1(c2ccc(Cl)cc2)CCNCC1
not listed: NIH3T3
inactive: all other assays above

C1N2CN3CN1CN(C2)C3
not listed: NIH3T3
inactive: all other assays above

CCOC(=O)C(O)c1ccccc1 (stereo not drawn)
not listed: NIH3T3
inactive: all other assays above

C1=CC2C3C=CC(C3)C2C1 (stereo not drawn)
inactive: HEK293T inactive [at 92 µM] | MCC-13 | MCC-26 | MKL-1 | MKL-2 | UISO | WaGa | C33A | CAOV3

O=C(CCOCCOCCOCCOCCC(=O)Nc1c(I)cc(I)c(C(=O)O)c1I)Nc1c(I)cc(I)c(C(=O)O)c1I
not listed: NIH3T3
inactive: all other assays above

CNC(=O)c1cnn(-c2nc(N)c3ncn([C@@H]4O[C@H](CO)[C@@H](O)[C@H]4O)c3n2)c1
not listed: NIH3T3
inactive: all other assays above

Oc1ccccc1-c1nnco1
not listed: NIH3T3
inactive: all other assays above

Cc1ccc(-c2ccccc2C#N)cc1
not listed: NIH3T3
inactive: all other assays above

Cc1c(F)cc2c(=O)c(C(=O)O)cn3c2c1CCC3C (stereo not drawn)
not listed: NIH3T3
inactive: all other assays above

CC(NC(CCc1ccccc1)C(=O)O)C(=O)N1C(=O)N(C)CC1C(=O)O (stereo not drawn)
not listed: NIH3T3
inactive: all other assays above

CC(C)C(=O)OCc1cccc(OC(=O)[C@@H]2N3C(=O)[C@@H](NC(=O)Cc4ccccc4)[C@H]3SC2(C)C)c1
not listed: NIH3T3
inactive: all other assays above

COc1cc(NS(=O)(=O)c2ccc(N)cc2)nc(C)n1
not listed: NIH3T3
inactive: all other assays above

Cc1c(N)cccc1C(F)(F)F
not listed: NIH3T3
inactive: all other assays above

CCCC(=O)Nc1ccc(O)c(C(C)=O)c1
not listed: NIH3T3
inactive: all other assays above

Cc1ccccc1N1CCN(CCc2nnc3n2CCCC3)CC1
not listed: NIH3T3
inactive: all other assays above

C[C@@]12CCC[C@H]1[C@@H]1CC[C@H]3C[C@@H](O)CC[C@]3(C)[C@H]1CC2
not listed: NIH3T3
inactive: all other assays above

O=C(O)CCCC[P+](c1ccccc1)(c1ccccc1)c1ccccc1
not listed: NIH3T3
inactive: all other assays above

Cc1oc(-c2ccccc2)nc1CCC(=O)c1ccc(CC2SC(=O)NC2=O)cc1 (stereo not drawn)
not listed: WaGa | NIH3T3
inactive: all other assays above

O=C(O)[C@H](O)[C@@H](O)[C@H](O[C@@H]1O[C@H](CO)[C@H](O)[C@H](O)[C@H]1O)[C@H](O)CO
not listed: NIH3T3
inactive: all other assays above

COc1cc2c(cc1OC)CN(C(=O)[C@H](C)N[C@@H](CCc1ccccc1)C(=O)O)[C@H](C(=O)O)C2
not listed: NIH3T3
inactive: all other assays above

CCOc1ccc(NS(=O)(=O)c2ccc(N)cc2)nn1
not listed: NIH3T3
inactive: all other assays above

CO[C@@]1(NC(=O)CSC[C@@H](N)C(=O)O)C(=O)N2C(C(=O)O)=C(CSc3nnnn3C)CS[C@@H]21
not listed: NIH3T3
inactive: all other assays above

CCOc1c(N2CCOCC2)cnn(C)c1=O
not listed: NIH3T3
inactive: all other assays above

CCCCC(CC)COC(=O)c1ccccc1C(=O)O (stereo not drawn)
inactive: HEK293T inactive [at 92 µM] | MCC-13 | MCC-26 | MKL-1 | MKL-2 | UISO | WaGa | C33A | CAOV3

Cc1cccc(C)c1NC(=O)c1cc(S(N)(=O)=O)c(Cl)cc1O
not listed: NIH3T3
inactive: all other assays above

CN1CCCN=C1/C=C/c1cccs1
not listed: NIH3T3
inactive: all other assays above

Cn1cc(S(C)=O)c(=O)c2ccc(F)cc21 (stereo not drawn)
not listed: HEK293T
inactive: all other assays above

CCOC(=O)NNc1ccc(N(CC)CC(C)O)nn1 (stereo not drawn)
not listed: MKL-2 | NIH3T3
inactive: all other assays above

O=C(c1ccco1)N1CCNCC1
not listed: MCC-26 | NIH3T3
inactive: all other assays above

Cc1nc([N+](=O)[O-])cn1-c1ccc([N+](=O)[O-])cc1
not listed: HEK293T | CAOV3
inactive: all other assays above

O=P(O)(O)OCC(O)CO (stereo not drawn)
not listed: HEK293T | CAOV3
inactive: all other assays above

CC(C)(C)C(=O)OCOC(=O)C1N2C(=O)CC2S(=O)(=O)C1(C)C (stereo not drawn)
not listed: MCC-26 | NIH3T3
inactive: all other assays above

O=C1Nc2ccccc2C1(c1ccc(O)cc1)c1ccc(O)cc1
inactive: MCC-13 | MCC-26 | MKL-1 | MKL-2

CN1N=C(C(N)=O)CCC1=O
not listed: MCC-26 | CAOV3
inactive: all other assays above

CC(=O)OCC[N+](C)(C)C
not listed: MKL-2 | WaGa | NIH3T3
inactive: all other assays above

COc1cc(C(=O)OC(COCCC(C)C)CN2CCOCC2)cc(OC)c1OC (stereo not drawn)
not listed: MCC-26 | CAOV3 | NIH3T3
inactive: all other assays above

COC(=O)/C=C(/C)N
not listed: MCC-26 | CAOV3
inactive: all other assays above

O=C(O)c1cn(C2CC2)c2cc(Cl)c(F)cc2c1=O
not listed: HEK293T
inactive: all other assays above

CN1C(CSCC(F)(F)F)Nc2cc(Cl)c(S(N)(=O)=O)cc2S1(=O)=O (stereo not drawn)
not listed: HEK293T
inactive: all other assays above

COc1cc(OC)nc(O[C@H](C(=O)O)C(OC)(c2ccccc2)c2ccccc2)n1
not listed: MCC-26
inactive: all other assays above

COc1ccccc1N1CCN(CCN2C(=O)CC3(CCCC3)CC2=O)CC1
inactive: HEK293T | NIH3T3 | C33A | CAOV3

CC(C)(C)c1ccc(C(=O)CCCCl)cc1
not listed: HEK293T | CAOV3
inactive: all other assays above

C[C@H]1C[C@H]2[C@@H]3CCC4=CC(=O)C=C[C@]4(C)[C@H]3C(=O)C[C@]2(C)[C@@]1(O)C(=O)CO
not listed: HEK293T | CAOV3
inactive: all other assays above

CC(C)CCCC(C)NCCC(C)C (stereo not drawn)
not listed: HEK293T
inactive: all other assays above

CCOC(=O)OCC/C(SC(=O)OCC)=C(\C)N(C=O)Cc1cnc(C)nc1N
not listed: HEK293T
inactive: all other assays above

CCCCCC[C@@H](CCC)C(=O)O
not listed: MCC-26
inactive: all other assays above

CC(=O)OC[C@H]1O[C@@H](OC(C)=O)[C@H](OC(C)=O)[C@@H]1OC(C)=O
not listed: HEK293T | CAOV3
inactive: all other assays above
